In PubChem BioAssay (EPA / NIEHS):
Results filed as inconclusive are left out. The source made the active and inactive calls. Rule for the calls, unless noted: active = hit-call score of the fitted dose curve at least 0.9, where 1 is the maximum; inactive = score below 0.9.

How the values were obtained:
[1] = ACEA_ER_80hr: ACEA Biosciences xCELLigence Real-Time Cell Analysis on Estrogen Receptor Agonism for Proliferation (AID 2282667; active = hit-call score of the fitted dose curve at least 0.9, where 1 is the maximum); conditions: T47D proliferation, impedance (xCELLigence), 80 h
Outline: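 Estrogen-driven proliferation is captured as electrode impedance in T47D cells 80 h after compound addition. Test articles ran at 8 concentrations, 1:4 dilutions from 100 uM final, in two replicate plates.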

[2] = ATG_CRE_CIS: Attagene CIS-FACTORIAL HepG2 Assay for human cAMP Responsive Element (CRE) binding protein 3 (AID 2282926); conditions: HepG2 CRE cis-reporter, Attagene multiplexed mRNA; actives raise or lower the signal
Outline: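 Transfected HepG2 were treated for 24 hours, then RNA was extracted and reporter cDNA amplified with sequence-specific primers. Labelled fragments were separated by capillary electrophoresis, and the CRE signal was fitted bidirectionally with DMSO as baseline.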

[3] = molecular target: CCAAT/enhancer-binding protein beta (Homo sapiens) (UniProt P17676); assay: ATG_C_EBP_CIS: Attagene CIS-FACTORIAL HepG2 Assay for human CCAAT/Enhancer Binding Protein (C/EBP) beta (AID 2282927); conditions: HepG2 Attagene cis-factorial transcription factor reporter; actives raise or lower the signal
Outline: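 HepG2, transient MRTU transfection, 24 h treatment. RT-PCR plus CE fluorescence; DMSO negative control, bidirectional fit.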

[4] = ATG_CMV_CIS: Attagene CIS-FACTORIAL HepG2 Assay for human CMV (Internal Marker) (AID 2282928); conditions: HepG2 CMV promoter reporter, transcription factor profiling; actives raise or lower the signal;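 note: endpoint acts as a background internal control marker rather than a target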
Outline: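 Cell system: HepG2, transiently transfected multiple reporter units under cis promoters. Exposure: 24 h. Detection: RT-PCR, FAM labeling, HpaI digestion, capillary electrophoresis. Analysis: bidirectional, DMSO baseline.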

[5] = ATG_DR4_LXR_CIS: Attagene CIS-FACTORIAL HepG2 Assay for human Liver X Receptor (LXR), DR4 submotif (AID 2282929); conditions: HepG2 Attagene DR4 cis-reporter, mRNA transcription; actives raise or lower the signal
Outline: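 Readout: reporter transcript fluorescence after RT-PCR and capillary electrophoresis, fitted bidirectionally against DMSO controls. Human HepG2 liver cells carried transiently transfected multiplexed reporter constructs; endogenous transcription factor activity measured 24 h post-dosing.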

[6] = molecular target: Aryl hydrocarbon receptor (Homo sapiens) (UniProt P35869); assay: ATG_Ahr_CIS: Attagene CIS-FACTORIAL HepG2 Assay for human Aryl Hydrocarbon Receptor (Ahr) (AID 2282930); conditions: HepG2 AhR cis-factorial reporter transcription; actives raise or lower the signal
Outline: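 Endogenous factor activity is tracked through cis-promoter reporter units transfected into HepG2 cells. Transcript levels at 24 h are read by fluorescent RT-PCR and capillary electrophoresis, with activity in either direction scored relative to DMSO.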

[7] = ATG_AP_1_CIS: Attagene CIS-FACTORIAL HepG2 Assay for human Activator Protein 1 (AP-1) (AID 2282931); conditions: HepG2 Attagene cis-factorial AP-1 reporter mRNA; actives raise or lower the signal
Outline: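 Reporter transcripts were measured 24 h after dosing by RT-PCR and capillary electrophoresis of fluorescent fragments. Cells: HepG2 carrying transfected cis-regulated reporter constructs reading endogenous factor activity. Gain or loss fitted against DMSO.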

[8] = ATG_AP_2_CIS: Attagene CIS-FACTORIAL HepG2 Assay for human Activator Protein 2 (AP-2) (AID 2282932); conditions: HepG2 AP-2 cis-reporter, Attagene transcription factor profiling; actives raise or lower the signal
Outline: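 HepG2 cells transiently transfected with cis-element reporter units and exposed for 24 h. Reporter mRNA measured by RT-PCR, FAM labelling, HpaI digestion and capillary electrophoresis. Changes in either direction fitted relative to DMSO.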

[9] = molecular target: Transcription factor E2F1 (Homo sapiens) (UniProt Q01094); assay: ATG_E2F_CIS: Attagene CIS-FACTORIAL HepG2 Assay for human E2F Transcription Factor 1 (AID 2282935); conditions: HepG2 Attagene cis-reporter, E2F reporter RNA transcripts; actives raise or lower the signal
Outline: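 Endogenous E2F1 activity read through cis-promoter reporter units transfected into HepG2. After 24 h compound treatment, reporter mRNA measured by RT-PCR, HpaI digestion and capillary electrophoresis. Bidirectional fit versus DMSO.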

[10] = ATG_E_Box_CIS: Attagene CIS-FACTORIAL HepG2 Assay for human Enhancer Box (E-box) (AID 2282936); conditions: HepG2 E-box cis-reporter transcription, actives raise or lower the signal
Outline: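 HepG2 cells transiently transfected with multiplexed cis-element reporter units, dosed 24 h; reporter mRNA quantified by RT-PCR, 6-FAM labelling, HpaI digestion and capillary electrophoresis. E-box (USF1) signal fitted bidirectionally vs DMSO.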

[11] = ATG_M_61_CIS: Attagene CIS-FACTORIAL HepG2 Assay for M61 Transcription Factor (Internal Marker) (AID 2282937); conditions: HepG2 Attagene CIS-FACTORIAL M61 internal marker reporter; actives raise or lower the signal
Outline: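 Readout: fluorescent reporter mRNA fragments resolved by capillary electrophoresis after RT-PCR. Transiently transfected human HepG2 cells carried MRTU constructs reporting endogenous TF activity; 24 h chemical exposure; gain or loss of signal fitted relative to DMSO.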

[12] = ATG_EGR_CIS: Attagene CIS-FACTORIAL HepG2 Assay for human Early Growth Response 1 (EGR1) (AID 2282938); conditions: HepG2 Attagene CIS-FACTORIAL EGR reporter mRNA; actives raise or lower the signal
Outline: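 Read-out: fluorescent reporter-mRNA fragments resolved by capillary electrophoresis after RT-PCR, 24 h post-dose in transiently transfected HepG2. Endogenous transcription-factor activity reported via cis-element-regulated reporter units; gain or loss fitted relative to DMSO.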

[13] = ATG_M_19_CIS: Attagene CIS-FACTORIAL HepG2 Assay for M19 Transcription Factor (Internal Marker) (AID 2282939); conditions: HepG2 Attagene CIS-FACTORIAL M19 internal marker reporter; actives raise or lower the signal
Outline: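 Internal marker readout, fitted in both directions against DMSO, from HepG2 cells carrying transfected cis-element reporter constructs; RT-PCR and capillary electrophoresis of reporter mRNA after 24 h exposure.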

[14] = ATG_ERE_CIS: Attagene CIS-FACTORIAL HepG2 Assay for Estrogen Response Element (ERE) (AID 2282940); conditions: HepG2 ERE cis-reporter, Attagene RNA transcript; actives raise or lower the signal
Outline: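 After 24 h compound treatment, RNA from transfected HepG2 cells was reverse-transcribed, reporter cDNA PCR-amplified, FAM-labelled, HpaI-cut and resolved by capillary electrophoresis. ERE-driven cis reporter transcripts reflect endogenous factors; gain or loss scored against DMSO.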

[15] = ATG_Ets_CIS: Attagene CIS-FACTORIAL HepG2 Assay for human Erythroblast Transformation Specific (ETS) (AID 2282941); conditions: HepG2 ETS cis-reporter transcription, actives raise or lower the signal
Outline: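 After transient cis-reporter transfection, HepG2 cells receive test chemical for 24 h. Reporter mRNA levels, measured by RT-PCR and capillary electrophoresis fluorescence, are analysed bidirectionally relative to the DMSO baseline.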

[16] = ATG_FoxO_CIS: Attagene CIS-FACTORIAL HepG2 Assay for human Forkhead box O (FoxO) (AID 2282943); conditions: HepG2 Attagene cis-reporter, FoxO element, mRNA; actives raise or lower the signal
Outline: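 Transfected HepG2 reporter cells exposed to test chemical for 24 h; reporter RNA measured by reverse transcription, PCR and fluorescent capillary electrophoresis; curves fitted for increases and decreases against DMSO.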

[17] = ATG_GATA_CIS: Attagene CIS-FACTORIAL HepG2 Assay for human GATA Binding Protein (AID 2282944); conditions: HepG2 GATA cis-element reporter, Attagene multiplex mRNA; actives raise or lower the signal
Outline: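 Reporter transcripts from a GATA cis-regulated unit, among multiplexed reporters in transfected HepG2 cells, were measured by RT-PCR with capillary electrophoresis after 24 h dosing. Induction or loss scored relative to DMSO.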

[18] = ATG_BRE_CIS: Attagene CIS-FACTORIAL HepG2 Assay for human Bone Morphogenetic Protein (BMP) Response Element (BRE) (AID 2282933); conditions: HepG2 BMP response element reporter, Attagene transcription factor profiling; actives raise or lower the signal
Outline: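 Endogenous transcription factor activity read in transiently transfected HepG2 cells after 24 h chemical exposure. Bidirectional curve fitting against DMSO; readout is reporter transcript level by RT-PCR with capillary electrophoresis of labelled products.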

[19] = molecular target: Retinoic acid receptor alpha (Homo sapiens) (UniProt P10276); assay: ATG_DR5_RAR_CIS: Attagene CIS-FACTORIAL HepG2 Assay for human Retinoic Acid Receptor Alpha (RARE), DR5 submotif (AID 2282934); conditions: HepG2 Attagene cis-factorial RARE DR5 reporter, mRNA; actives raise or lower the signal
Outline: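 After 24 h of chemical exposure, transiently transfected HepG2 cells were lysed for total RNA; the DR5-regulated reporter transcript was quantified via RT-PCR and capillary electrophoresis, with activity fitted bidirectionally against DMSO.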

[20] = molecular target: Hepatocyte nuclear factor 3-beta (Homo sapiens) (UniProt Q9Y261); assay: ATG_FoxA2_CIS: Attagene CIS-FACTORIAL HepG2 Assay for human Forkhead box A2 (FOXA2) (AID 2282942); conditions: HepG2 cis-reporter transcription factor activity, 24 h; actives raise or lower the signal
Outline: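 Readout: fluorescent reporter transcripts resolved by capillary electrophoresis after RT-PCR. Transiently transfected HepG2, 24 h compound exposure, endogenous TF activity at cis promoter elements. Gain or loss of signal fitted relative to DMSO.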

Measured: AC50

Chain of Aryl hydrocarbon receptor (Homo sapiens) (P35869 whole entry, looked up): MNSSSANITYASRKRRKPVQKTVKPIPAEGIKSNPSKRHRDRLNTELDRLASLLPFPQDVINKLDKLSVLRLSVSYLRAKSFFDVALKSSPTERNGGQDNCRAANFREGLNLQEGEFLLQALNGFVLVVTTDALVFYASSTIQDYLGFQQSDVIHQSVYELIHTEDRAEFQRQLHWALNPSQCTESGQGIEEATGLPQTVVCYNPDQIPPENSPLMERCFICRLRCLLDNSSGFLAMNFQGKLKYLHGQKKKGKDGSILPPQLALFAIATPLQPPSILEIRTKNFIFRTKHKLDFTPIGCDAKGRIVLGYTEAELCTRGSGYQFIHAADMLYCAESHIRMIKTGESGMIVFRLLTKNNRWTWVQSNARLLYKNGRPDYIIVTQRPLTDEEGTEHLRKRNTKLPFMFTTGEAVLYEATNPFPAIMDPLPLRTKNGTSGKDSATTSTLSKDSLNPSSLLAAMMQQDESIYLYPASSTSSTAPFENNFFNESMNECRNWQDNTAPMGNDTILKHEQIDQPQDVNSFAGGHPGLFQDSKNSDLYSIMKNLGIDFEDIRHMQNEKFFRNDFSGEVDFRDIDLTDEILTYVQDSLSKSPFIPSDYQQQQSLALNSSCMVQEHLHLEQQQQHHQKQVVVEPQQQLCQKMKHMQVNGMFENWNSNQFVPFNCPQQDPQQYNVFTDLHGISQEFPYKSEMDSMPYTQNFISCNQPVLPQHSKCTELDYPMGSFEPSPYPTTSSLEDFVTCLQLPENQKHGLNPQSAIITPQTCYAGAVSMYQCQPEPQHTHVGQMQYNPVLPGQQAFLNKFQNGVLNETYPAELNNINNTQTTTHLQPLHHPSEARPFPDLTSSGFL
Chain of CCAAT/enhancer-binding protein beta (Homo sapiens) (P17676 whole entry, looked up): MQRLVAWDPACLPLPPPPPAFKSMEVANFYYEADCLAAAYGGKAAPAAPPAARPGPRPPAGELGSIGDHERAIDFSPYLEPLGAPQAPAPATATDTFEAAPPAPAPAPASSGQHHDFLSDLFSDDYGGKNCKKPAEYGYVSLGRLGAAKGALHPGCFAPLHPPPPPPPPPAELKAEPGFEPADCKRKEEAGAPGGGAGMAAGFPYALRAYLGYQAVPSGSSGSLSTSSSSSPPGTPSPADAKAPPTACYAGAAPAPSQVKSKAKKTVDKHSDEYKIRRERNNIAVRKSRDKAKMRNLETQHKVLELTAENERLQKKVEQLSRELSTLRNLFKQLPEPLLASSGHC
Chain of Retinoic acid receptor alpha (Homo sapiens) (P10276 whole entry, looked up): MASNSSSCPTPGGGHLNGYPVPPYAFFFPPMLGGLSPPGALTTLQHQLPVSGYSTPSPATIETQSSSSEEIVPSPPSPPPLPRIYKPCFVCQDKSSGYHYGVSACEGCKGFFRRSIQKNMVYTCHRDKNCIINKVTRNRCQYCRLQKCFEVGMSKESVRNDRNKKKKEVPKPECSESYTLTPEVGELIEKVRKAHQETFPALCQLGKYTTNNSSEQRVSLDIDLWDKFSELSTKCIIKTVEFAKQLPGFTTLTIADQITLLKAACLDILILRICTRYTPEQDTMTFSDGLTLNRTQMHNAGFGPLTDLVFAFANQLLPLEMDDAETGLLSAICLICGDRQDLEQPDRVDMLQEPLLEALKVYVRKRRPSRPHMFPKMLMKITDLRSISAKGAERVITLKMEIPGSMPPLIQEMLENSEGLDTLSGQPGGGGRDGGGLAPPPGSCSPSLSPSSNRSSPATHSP
Chain of Hepatocyte nuclear factor 3-beta (Homo sapiens) (Q9Y261 whole entry, looked up): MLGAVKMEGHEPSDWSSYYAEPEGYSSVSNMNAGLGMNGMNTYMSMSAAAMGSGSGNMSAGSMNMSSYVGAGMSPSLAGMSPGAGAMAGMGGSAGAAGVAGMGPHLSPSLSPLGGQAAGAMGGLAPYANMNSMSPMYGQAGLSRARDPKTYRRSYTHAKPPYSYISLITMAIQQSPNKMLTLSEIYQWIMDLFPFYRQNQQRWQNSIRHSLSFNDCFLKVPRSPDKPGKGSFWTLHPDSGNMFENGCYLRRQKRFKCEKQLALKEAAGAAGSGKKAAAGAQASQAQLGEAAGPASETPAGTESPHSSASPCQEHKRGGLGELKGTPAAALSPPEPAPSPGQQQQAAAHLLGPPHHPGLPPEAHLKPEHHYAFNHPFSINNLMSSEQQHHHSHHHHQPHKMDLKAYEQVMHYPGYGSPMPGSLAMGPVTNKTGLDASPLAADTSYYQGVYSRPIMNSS
Chain of Transcription factor E2F1 (Homo sapiens) (Q01094 whole entry, looked up): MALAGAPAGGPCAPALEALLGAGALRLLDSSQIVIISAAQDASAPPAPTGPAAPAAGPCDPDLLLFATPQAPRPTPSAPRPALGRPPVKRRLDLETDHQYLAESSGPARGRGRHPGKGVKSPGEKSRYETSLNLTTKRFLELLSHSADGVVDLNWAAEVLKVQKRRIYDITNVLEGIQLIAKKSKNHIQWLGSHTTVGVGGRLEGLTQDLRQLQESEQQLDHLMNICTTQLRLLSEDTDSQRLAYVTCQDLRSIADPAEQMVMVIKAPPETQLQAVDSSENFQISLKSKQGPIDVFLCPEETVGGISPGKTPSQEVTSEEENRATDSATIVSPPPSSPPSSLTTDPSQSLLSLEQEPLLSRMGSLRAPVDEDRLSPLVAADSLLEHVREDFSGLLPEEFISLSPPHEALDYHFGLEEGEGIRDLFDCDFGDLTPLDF

OCC(O)CC(F)(F)C(F)(F)C(F)(F)C(F)(F)F (stereo not drawn)
inactive: [1] | [2] | [3] | [4] | [5] | [6] | [7] | [8] | [9] | [10] | [11] | [12] | [13] | [14] | [15] | [16] | [17]

CC(C)OC(=O)COc1ccc(Cl)cc1Cl
inactive: [1] | [2] | [3] | [4] | [5] | [6] | [8] | [18] | [19] | [9] | [10] | [11] | [12] | [13] | [14] | [15] | [20] | [16] | [17]

CC(C)OC=O
inactive: [1] | [2] | [3] | [4] | [5] | [6] | [7] | [8] | [18] | [9] | [10] | [11] | [12] | [13] | [14] | [15] | [20] | [16] | [17]

FC(F)(F)C(F)(F)C(F)(F)CC1CO1 (stereo not drawn)
inactive: [1] | [2] | [3] | [4] | [5] | [6] | [8] | [18] | [19] | [9] | [10] | [11] | [12] | [13] | [14] | [15] | [16] | [17]

NC(=O)C(F)(F)C(F)(F)C(F)(F)F
inactive: [1] | [2] | [3] | [4] | [5] | [6] | [8] | [18] | [19] | [9] | [10] | [11] | [12] | [13] | [14] | [15] | [20] | [16] | [17]

O=S(=O)(Cl)C(F)(F)C(F)(F)C(F)(F)C(F)(F)C(F)(F)C(F)(F)C(F)(F)C(F)(F)F
active: [7] 57.3 µM | [14] 29.4 µM
inactive: [1] | [2] | [3] | [4] | [5] | [6] | [8] | [19] | [9] | [10] | [11] | [12] | [13] | [15] | [16] | [17]

Cc1ccc([N+](=O)[O-])c(C)c1
inactive: [2] | [3] | [4] | [5] | [6] | [7] | [8] | [18] | [9] | [10] | [11] | [12] | [13] | [14] | [15] | [20] | [16] | [17]
active: [1] 22.4 µM

O=C(Cl)C(F)(F)C(F)(F)C(F)(F)C(F)(F)C(F)(F)C(F)(F)F
active: [7] 159 µM
inactive: [1] | [2] | [3] | [4] | [5] | [6] | [8] | [18] | [9] | [10] | [11] | [12] | [13] | [14] | [15] | [20] | [16] | [17]
